Laboratory results published in PubChem BioAssay (NCATS).
Results filed as inconclusive are left out. Active and inactive are the calls of the source. Unless noted, calls come from the whole dose curve; as a rule, active = well fitted inhibition curve with a large enough effect; inconclusive = small, poorly fitted or top-dose-only effect; inactive = flat fitted curve, though single readings scatter.

What was measured:
[1] = qHTS for identification of novel therapeutic agents for treatment of microphthalmiaassociated transcription factor (MiT) renal cell carcinoma (RCC) (AID 1963991; calls by dose curve); conditions: CellTiter-Glo, 48 h; for z-score: stronger effect = lower value; for Potency: active = Z-AUC below -0.8 in all three lines
Procedure, shortened: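 Three TFE3-fusion RCC lines (UOK109, UOK124, UOK145), 500 cells/well in complete medium, were treated with MIPE 4.0 compounds for 48 hours at 37 C. Viability was by CellTiter-Glo luminescence, normalized to DMSO (100%) and empty wells (0%); curves fitted over 11 concentrations.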

[2] = qHTS drug screen for cell cycle checkpoint inhibitors in PARPi-resistant BRCA-mutant ovarian cancer cell lines. (AID 1963452; calls by dose curve); conditions: PEO1/OlaR viability, CellTiter-Glo luminescence, 96 h; for Z-AUC: stronger effect = lower value
Procedure, shortened: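 PEO1, PEO4 and PEO1/OlaR ovarian cancer cells, 600 per well, exposed 96 h at 37C to a dilution series. Viability read by CellTiter-Glo luminescence, normalized to DMSO and empty wells; activity summarized as Z-AUC.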

[3] = qHTS profiling for inhibitors of Plasmodium falciparum proliferation (AID 504749);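 for activity, negative = inhibition: 0% = DMSO vehicle and full inhibition = artemisinin control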; for all read-outs here: nearly all actives have a fitted effect of over 60% in size; conditions: P. falciparum in erythrocytes, SYBR Green DNA, 72 h; for activity, negative = inhibition: at 28.7 µM (top of the series)
Procedure, shortened: (§1)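 P. falciparum-infected erythrocytes (0.3% parasitemia, 2.5% hematocrit final) were exposed to compounds for 72 h at 37 C in 5% CO2, then lysed with SYBR Green buffer overnight at room temperature; parasite DNA fluorescence was normalized to artemisinin and DMSO controls.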

3D7 = test: as above; conditions: P. falciparum in erythrocytes, SYBR Green DNA, 72 h; series mostly up to 28.7 µM
Procedure, shortened: as §1

7G8 = test: as above; conditions: P. falciparum in erythrocytes, SYBR Green DNA, 72 h; series mostly up to 28.7 µM
Procedure, shortened: as §1

AA1029 = test: as above; conditions: P. falciparum in erythrocytes, SYBR Green DNA, 72 h; series mostly up to 28.7 µM
Procedure, shortened: as §1

AS120 = test: as above; conditions: P. falciparum in erythrocytes, SYBR Green DNA, 72 h; series mostly up to 28.7 µM
Procedure, shortened: as §1

ATS189 = test: as above; conditions: P. falciparum in erythrocytes, SYBR Green DNA, 72 h; series mostly up to 28.7 µM
Procedure, shortened: as §1

ATS95 = test: as above; conditions: P. falciparum in erythrocytes, SYBR Green DNA, 72 h; series mostly up to 28.7 µM
Procedure, shortened: as §1

[4] = TFE3-RCC UOK109 viability, measured here: UOK109 Z-AUC
[5] = TFE3-RCC viability, measured here: UOK124 Z-AUC
[6] = TFE3-RCC viability, measured here: UOK145 Z-AUC
[7] = measured here: PEO1 parental Z-AUC
Potency is the fitted concentration of half-maximal effect.

## COc1ccc2c(c1)CC[C@H]1[C@@H]2CC[C@]2(C)[C@@H](NCCCCCCN3C(=O)C=CC3=O)CC[C@H]12
[1]; [4]
  z-score: 1.13
[1]; [5]
  z-score: 0.647
[1]; [6]
  z-score: 0.661

## O=C(O)C1=CO[C@@H](O[C@@H]2O[C@H](CO)[C@H](O)[C@H](O)[C@H]2O)[C@@H]2C(CO)=CC[C@H]12
[1]; [4]
  z-score: 0.598
[1]; [5]
  z-score: 0.803
[1]; [6]
  z-score: 0.387

## COc1ccc(-c2ccc3ncc4c(c3c2)n(-c2ccc(N3CCNCC3)c(C(F)(F)F)c2)c(=O)n4C)cn1
[2]
  Potency: 0.123 µM (active)
[2]; [7]
  Z-AUC: -2.24
[2]; measured here: PEO4 Z-AUC
  Z-AUC: -2.26
[1]; TFE3-RCC UOK109 viability
  Potency: 1.48 µM (active)
[1]; [4]
  z-score: -2.72
[1]; [5]
  z-score: -3.95
[1]; [6]
  z-score: -3.85

## Cc1ccc(C(=O)N(CCCN)[C@@H](c2nc3cc(Cl)ccc3c(=O)n2Cc2ccccc2)C(C)C)cc1
[2]
  Potency: 0.0098 µM (active)
[2]; [7]
  Z-AUC: -2.53
[2]; measured here: PEO4 Z-AUC
  Z-AUC: -2.45
[1]; TFE3-RCC UOK109 viability
  Potency: 0.00166 µM (active)
[1]; [4]
  z-score: -2.23
[1]; [5]
  z-score: -1.53
[1]; [6]
  z-score: -1.7

## COc1cc2c(cc1OC)CC(=O)N(CCCN(C)C[C@H]1Cc3cc(OC)c(OC)cc31)CC2
[2]
  Z-AUC: 0.967 (inactive)
[2]; [7]
  Z-AUC: 0.523
[2]; measured here: PEO4 Z-AUC
  Z-AUC: 0.443
[3]; parasite line A
  activity, negative = inhibition: -2.12% (inactive)
[3]; parasite line B
  activity, negative = inhibition: -3.25% (inactive)
3D7
  Potency: inactive
7G8
  Potency: 11.2 µM (active)
AA1029
  Potency: inactive
AS120
  Potency: inactive
ATS189
  Potency: inactive
ATS95
  Potency: inactive

## CC[C@H](C=C[C@@H](C)[C@H]1CC[C@H]2[C@@H]3CC=C4C[C@@H](O)CC[C@]4(C)[C@@H]3CC[C@]12C)C(C)C
[1]; [4]
  z-score: 0.875
[1]; [5]
  z-score: 0.915
[1]; [6]
  z-score: 1.02

## CNC1[C@H](O)C(O[C@@H]2C(O)C(O[C@H]3O[C@H]([C@@H](C)NC)CC[C@H]3N)[C@@H](N)C[C@H]2N)OC[C@]1(C)O (stereo partly drawn)
[1]; [4]
  z-score: 0.654
[1]; [5]
  z-score: 0.386
[1]; [6]
  z-score: 0.886

## COc1c(C)c2c(c(O)c1CC=C(C)CCC(=O)OCCN1CCOCC1)C(=O)OC2
[3]; parasite line A
  Potency: 7.94 µM (active)
[3]; parasite line B
  Potency: 10 µM (active)
3D7
  Potency: 11.2 µM (active)
7G8
  Potency: 4.47 µM (active)
AA1029
  Potency: 10 µM (active)
AS120
  Potency: 7.94 µM (active)
ATS189
  Potency: 7.94 µM (active)
ATS95
  Potency: 7.94 µM (active)

## C[C@]12C=CC(=O)C=C1CC[C@@H]1[C@@H]2[C@@H](O)C[C@@]2(C)[C@@H]1CC[C@]2(O)C(=O)CO
[1]; [4]
  z-score: 0.748
[1]; [5]
  z-score: 0.34
[1]; [6]
  z-score: -1.47

## Clc1ccc(COC(Cn2ccnc2)c2ccc(Cl)cc2Cl)c(Cl)c1 (stereo not drawn)
[3]; parasite line B
  Potency: 2.82 µM (active)
7G8
  Potency: 0.708 µM (active)
AA1029
  Potency: 4.47 µM (active)
AS120
  Potency: 2 µM (active)
ATS95
  Potency: 3.98 µM (active)

## CC(C)=CCCC(C)=CCCC(C)=CCCC(C)=CCCC(C)=CCCC(C)=CCCC(C)=CCCC(C)=CCCC(C)=CCO
[1]; [4]
  z-score: 0.865
[1]; [5]
  z-score: 0.571
[1]; [6]
  z-score: 1.27

## CC(C)c1onc(-c2c(Cl)cccc2Cl)c1COc1ccc(C=Cc2cccc(C(=O)O)c2)c(Cl)c1
[1]; [4]
  z-score: 0.965
[1]; [5]
  z-score: 0.847
[1]; [6]
  z-score: 0.507

## CCN1C[C@H](C)n2c(c(O)c3c(=O)n(Cc4ccc(F)c(Cl)c4)nc(C(=O)NC)c32)C1=O
[1]; [4]
  z-score: 0.808
[1]; [5]
  z-score: 0.545
[1]; [6]
  z-score: 2.87

## NCC1CCC(C(=O)O)CC1 (stereo not drawn)
[1]; [4]
  z-score: 0.68
[1]; [5]
  z-score: 0.972
[1]; [6]
  z-score: 0.669

## CC(C)CN(C[C@@H](O)[C@H](Cc1ccccc1)NC(=O)O[C@H]1CO[C@H]2OCC[C@H]21)S(=O)(=O)c1ccc(N)cc1
[3]; parasite line A
  activity, negative = inhibition: 1% (inactive)
[3]; parasite line B
  activity, negative = inhibition: -15.6% (inactive)
3D7
  Potency: inactive
7G8
  Potency: 12.6 µM (active)
AA1029
  Potency: inactive
AS120
  Potency: inactive
ATS189
  Potency: inactive
ATS95
  Potency: inactive

## CC=C1C2C=C(C)CC1(N)c1ccc(=O)[nH]c1C2 (stereo not drawn)
[1]; [4]
  z-score: 0.936
[1]; [5]
  z-score: 0.297
[1]; [6]
  z-score: 1.2

## O=c1[nH]c(=O)n([C@H]2C[C@@H](O)[C@@H](CO)O2)cc1I
[1]; [4]
  z-score: 0.108
[1]; [5]
  z-score: 0.166
[1]; [6]
  z-score: 0.313

## COc1cc2c(cc1OC)[C@@H]1Cc3ccc(OC)c(OC)c3CN1CC2
[1]; [4]
  z-score: 0.652
[1]; [5]
  z-score: 0.474
[1]; [6]
  z-score: 0.612

## CC1(C)OC2CC3C4CC(F)C5=CC(=O)C=CC5(C)C4C(O)CC3(C)[C@]2(C(=O)CO)O1 (stereo partly drawn)
[1]; [4]
  z-score: 0.56
[1]; [5]
  z-score: 1.01
[1]; [6]
  z-score: -1.73

## CN(CC=CC#CC(C)(C)C)Cc1cccc2ccccc12
[1]; [4]
  z-score: 0.358
[1]; [5]
  z-score: 0.58
[1]; [6]
  z-score: 2.39

## CC[C@H]1OC(=O)[C@H](C)[C@@H](O[C@H]2C[C@@](C)(OC)[C@@H](O)[C@H](C)O2)[C@H](C)[C@@H](O[C@@H]2O[C@H](C)C[C@H](N(C)C)[C@H]2O)[C@](C)(O)C[C@H](C)C(=NOCOCCOC)[C@H](C)[C@@H](O)[C@]1(C)O
[1]; [4]
  z-score: 1.24
[1]; [5]
  z-score: -0.315
[1]; [6]
  z-score: 0.696

## CC(=O)OCC(=O)[C@@]1(O)CC[C@H]2[C@@H]3CCC4=CC(=O)C=C[C@]4(C)[C@@H]3[C@@H](O)C[C@@]21C
[1]; [4]
  z-score: 0.953
[1]; [5]
  z-score: 0.317
[1]; [6]
  z-score: -2.56

## CO[C@H]1/C=C\O[C@@]2(C)Oc3c(C)c(O)c4c(O)c(c(C=NN5CCN(C6CCCC6)CC5)c(O)c4c3C2=O)NC(=O)C(C)=CC=C[C@H](C)[C@H](O)[C@@H](C)[C@@H](O)[C@@H](C)[C@H](OC(C)=O)[C@H]1C
[1]; TFE3-RCC UOK109 viability
  Potency: 0.105 µM (active)
[1]; [4]
  z-score: -1.72
[1]; [5]
  z-score: -2.38
[1]; [6]
  z-score: -2.93
